PubChem BioAssay AID1159580 (chemical genetic matrix, 2015)
Hit rate of the full screen: of about 5,500 compounds, about 2,000 (36%) were called active. Inconclusive results (about 18%) are left out. Rule as the data show it: active = normalized growth mostly below about 0.91 (no sharp cut-off); inconclusive = no clear call, values can overlap the other calls; inactive = mostly above about 0.92. The list shows a part of the results.

Assay: chemical genetic growth profiling, strain panel (AID 1159580);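 also: tested at 20 µM; growth read once vehicle control cultures reached saturation at 30 °C; 1 = growth at the plate median or of vehicle wells; lower values mean less growth of the strain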
Details: S. cerevisiae deletion strains, growth OD
[1] = locus YHR030C, strain SLT2, stronger effect = lower value
[2] = locus YHR079C, strain IRE1, stronger effect = lower value
[3] = locus YJL095W, strain BCK1, stronger effect = lower value
[4] = locus YJR066W, strain TOR1, stronger effect = lower value
[5] = locus YLR113W, strain HOG1, stronger effect = lower value
[6] = locus YNL183C, strain NPR1, stronger effect = lower value
[7] = locus YOR231W, strain MKK1, stronger effect = lower value
[8] = locus YPL256C, strain CLN2, stronger effect = lower value

Measured: normalized growth

CCC(CO)NC(=O)C1C=C2c3cccc4c3c(cn4C)CC2N(C)C1 (stereo unspecified)
inactive: locus YAL013W, strain DEP1, stronger effect = lower value 0.988 | locus YAL040C, strain CLN3, stronger effect = lower value 1.08 | locus YCL061C, strain MRC1 (second series), stronger effect = lower value 0.999 | locus YDR150W, strain NUM1, stronger effect = lower value 1 | locus YDR363W, strain ESC2, stronger effect = lower value 0.972 | locus YER002W, strain NOP16, stronger effect = lower value 0.998 | locus YGR078C, strain PAC10, stronger effect = lower value 1 | locus YGR229C, strain SMI1, stronger effect = lower value 0.999 | locus YMR263W, strain SAP30, stronger effect = lower value 0.994 | locus YMR307W, strain GAS1, stronger effect = lower value 0.962 | locus YNL128W, strain TEP1, stronger effect = lower value 1.02 | locus YNL153C, strain GIM3, stronger effect = lower value 1 | locus YNL175C, strain NOP13, stronger effect = lower value 0.987 | locus YNL197C, strain WHI3, stronger effect = lower value 1.02 | locus YNL224C, strain SQS1, stronger effect = lower value 1 | locus YNL322C, strain KRE1, stronger effect = lower value 0.989 | locus YOR083W, strain WHI5 (second series), stronger effect = lower value 0.988 | locus YPL055C, strain LGE1, stronger effect = lower value 0.997 | locus YPL241C, strain CIN2, stronger effect = lower value 1

Nc1ccc(S(=O)(=O)O)cc1
inactive: [1] 0.992 | [2] 0.987 | [3] 0.998 | [4] 0.966 | [5] 0.976 | [6] 0.939 | [7] 1.01 | [8] 0.97

CC[C@]1(O)CC2CN(CCc3c([nH]c4ccccc34)[C@@](C(=O)OC)(c3cc4c(cc3OC)N(C=O)[C@H]3[C@@](O)(C(=O)OC)[C@H](OC(C)=O)[C@]5(CC)C=CCN6CC[C@]43[C@@H]65)C2)C1 (stereo partly specified)
inactive: locus YAL021C, strain ccr4, stronger effect = lower value 1 | locus YAL026C, strain drs2, stronger effect = lower value 0.984 | locus YAL030W, strain snc1, stronger effect = lower value 0.993 | locus YBL061C, strain skt5, stronger effect = lower value 1 | locus YBR009C, strain hhf1, stronger effect = lower value 0.988 | locus YBR023C, strain chs3, stronger effect = lower value 0.999 | locus YBR171W, strain sec66, stronger effect = lower value 0.978 | locus YBR231C, strain swc5, stronger effect = lower value 1.01 | locus YBR279W, strain paf1, stronger effect = lower value 0.989 | locus YCL011C, strain gbp2, stronger effect = lower value 1.01 | locus YCL016C, strain dcc1, stronger effect = lower value 1.03 | locus YCL061C, strain MRC1, stronger effect = lower value 0.971 | locus YCL069W, strain vba3, stronger effect = lower value 0.968 | locus YCR088W, strain abp1, stronger effect = lower value 0.986 | locus YDL005C, strain med2, stronger effect = lower value 0.985 | locus YDL040C, strain nat1, stronger effect = lower value 0.988 | locus YDR001C, strain nth1, stronger effect = lower value 1 | locus YDR069C, strain doa4, stronger effect = lower value 0.984 | locus YDR137W, strain rgp1, stronger effect = lower value 0.989 | locus YDR159W, strain sac3, stronger effect = lower value 0.994 | locus YDR195W, strain ref2 0.978 | locus YDR297W, strain sur2, stronger effect = lower value 0.982 | locus YDR334W, strain swr1, stronger effect = lower value 0.937 | locus YDR335W, strain msn5, stronger effect = lower value 0.977 | locus YDR392W, strain spt3, stronger effect = lower value 0.987 | locus YEL003W, strain gim4, stronger effect = lower value 0.972 | locus YEL037C, strain rad23, stronger effect = lower value 0.981 | locus YEL061C, strain CIN8 (second series), stronger effect = lower value 0.968 | locus YER015W, strain faa2, stronger effect = lower value 0.997 | locus YER016W, strain bim1, stronger effect = lower value 0.989 | locus YER111C, strain swi4, stronger effect = lower value 0.989 | locus YER155C, strain BEM2 (second series), stronger effect = lower value 0.962 | locus YFR010W, strain ubp6, stronger effect = lower value 0.94 | locus YGL167C, strain pmr1, stronger effect = lower value 0.972 | locus YGL173C, strain kem1, stronger effect = lower value 0.996 | locus YGL227W, strain vid30, stronger effect = lower value 0.985 | locus YGL240W, strain doc1, stronger effect = lower value 0.966 | locus YGL253W, strain hxk2, stronger effect = lower value 1.02 | locus YHR013C, strain ard1, stronger effect = lower value 1 | locus YHR027C, strain rpn1, stronger effect = lower value 0.992 | [1] 0.972 | [2] 0.97 | locus YHR142W, strain chs7, stronger effect = lower value 1.04 | locus YJL092W, strain hpr5, stronger effect = lower value 0.973 | locus YJL095W, strain BCK1 (second series), stronger effect = lower value 0.988 | [3] 0.958 | locus YJL115W, strain asf1, stronger effect = lower value 0.981 | locus YJL129C, strain trk1, stronger effect = lower value 1.01 | locus YJL154C, strain vps35, stronger effect = lower value 0.972 | locus YJL164C, strain tpk1, stronger effect = lower value 0.986 | locus YJL166W, strain qcr8, stronger effect = lower value 0.998 | [4] 0.939 | locus YKL160W, strain elf1, stronger effect = lower value 1.03 | locus YKR026C, strain gcn3, stronger effect = lower value 0.982 | locus YKR091W, strain srl3, stronger effect = lower value 0.999 | locus YLL001W, strain dnm1, stronger effect = lower value 1.01 | locus YLL026W, stronger effect = lower value 0.992 | locus YLL041C, strain sdh2, stronger effect = lower value 0.992 | locus YLR027C, strain aat2, stronger effect = lower value 0.991 | [5] 0.936 | locus YLR221C, strain rsa3, stronger effect = lower value 0.981 | locus YLR258W, strain gsy2, stronger effect = lower value 0.994 | locus YLR262C, strain YPT6 (second series), stronger effect = lower value 0.954 | locus YLR320W, strain mms22, stronger effect = lower value 0.985 | locus YLR342W, strain FKS1, stronger effect = lower value 0.984 | locus YLR357W, strain rsc2, stronger effect = lower value 0.92 | locus YLR370C, strain arc18, stronger effect = lower value 1.01 | locus YLR384C, strain iki3, stronger effect = lower value 1.01 | locus YML120C, strain ndi1, stronger effect = lower value 0.964 | locus YMR058W, strain fet3, stronger effect = lower value 0.982 | locus YMR125W, strain sto1, stronger effect = lower value 0.926 | locus YMR129W, stronger effect = lower value 0.994 | locus YMR205C, strain PFK2, stronger effect = lower value 1.01 | locus YMR231W, strain pep5, stronger effect = lower value 0.986 | locus YNL071W, strain lat1, stronger effect = lower value 0.973 | [6] 0.933 | locus YNL209W, strain ssb2, stronger effect = lower value 1 | locus YNL248C, strain rpa49, stronger effect = lower value 0.991 | locus YNL322C, strain KRE1 (second series), stronger effect = lower value 0.975 | locus YNR049C, strain mso1, stronger effect = lower value 0.975 | locus YOR001W, strain rrp6, stronger effect = lower value 0.945 | locus YOR070C, strain gyp1, stronger effect = lower value 0.999 | locus YOR080W, strain dia2, stronger effect = lower value 0.996 | locus YOR083W, strain WHI5, stronger effect = lower value 1.01 | locus YOR106W, strain vam3, stronger effect = lower value 0.998 | [7] 0.964 | locus YOR265W, strain rbl2, stronger effect = lower value 0.989 | locus YOR270C, strain vph1, stronger effect = lower value 1.04 | locus YOR290C, strain snf2, stronger effect = lower value 1.02 | locus YPL051W, strain arl3, stronger effect = lower value 1.01 | locus YPL078C, strain atp4, stronger effect = lower value 1.04 | locus YPL106C, strain sse1, stronger effect = lower value 0.953 | locus YPL240C, strain hsp82, stronger effect = lower value 0.952 | [8] 1.05
